According to PubChem BioAssay (EPA / NIEHS):
Values joined by “and” are separate entries in the source; they are usually repeats but may differ in a detail not shown here. Equal entries are not always repeated. Records with an inconclusive call do not appear. Active and inactive are the calls of the source. How the source made its calls, unless noted: active means hit-call score of the fitted dose curve at least 0.9, where 1 is the maximum; inactive means score below 0.9.

Assays:
[1] = molecular target: Nucleoli Translocation, AR (gene 367) (UniProt P10275); assay: UPITT_HCI_U2OS_AR_TIF2_Nucleoli_Antagonist: University of Pittsburgh U2OS Androgen Receptor-Transcriptional Intermediary Factor 2 (AR-TIF2) Antagonism High Content Imaging Assay for Nucleoli Translocation (AID 2283997; active means hit-call score of the fitted dose curve at least 0.9, where 1 is the maximum)
In short: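 U2OS cells co-expressing red-fluorescent-tagged human AR and green-fluorescent-tagged TIF2, imaged by high-content microscopy for nucleolar red fluorescence. Antagonist mode against DHT; primary screen at 20 uM final (0.2% DMSO).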

[2] = molecular target: Nucleoli Translocation, AR (gene 367) (UniProt P10275); assay: UPITT_HCI_U2OS_AR_TIF2_Nucleoli_Agonist: University of Pittsburgh U2OS Androgen Receptor-Transcriptional Intermediary Factor 2 (AR-TIF2) Agonism High Content Imaging Assay for Nucleoli Translocation (AID 2283998; active means hit-call score of the fitted dose curve at least 0.9, where 1 is the maximum)
In short: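 RFP-AR / GFP-TIF2 cells; cpds diluted in serum-free medium; single-point screen 20 uM final (0.2% DMSO), actives confirmed in triplicate; conc-response 0.195–50 uM final (0.5% DMSO). Readout: nucleolar red fluorescence, positive direction vs DMSO.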

[3] = CCTE_Simmons_MITO_basal_resp_rate: CCTE's HepG2 Seahorse XF Respirometric Screening Assay at Basal Respiratory State, Simmons Lab (AID 2284001); conditions: actives raise or lower the signal
In short: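 HepG2 oxygen consumption on Seahorse XF96 after compound injection, 7 concentrations 125 nM–100 uM final, reads every 6 min over 72 min. Triplicate biological replicates; bidirectional fit vs DMSO; fenpyroximate and 2,4-dinitrophenol controls.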

[4] = CCTE_Simmons_MITO_max_resp_rate: CCTE's HepG2 Seahorse XF Respirometric Screening Assay at Maximal Respiratory State [uncoupled], Simmons Lab (AID 2284002); conditions: actives raise or lower the signal
In short: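 HepG2, Seahorse XF96, maximal OCR post-FCCP. Cpd 125 nM–100 uM final (7 conc), n=3 biological. Kinetic reads every 6 min (3 min mix/3 min measure) over 72 min; fit bidirectional vs DMSO.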

[5] = CCTE_Simmons_MITO_inhib_resp_rate: CCTE's HepG2 Seahorse XF Respirometric Screening Assay at Inhibited Respiratory State [full ETC block], Simmons Lab (AID 2284006); conditions: actives raise or lower the signal
In short: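 HepG2 oxygen consumption was measured by Seahorse XF after compound, FCCP, then rotenone/antimycin A injections. Seven concentrations from 125 nM to 100 uM (final) were tested, with 6-min kinetic reads over 72 minutes. Inhibited-state OCR was fitted bidirectionally against DMSO.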

[6] = CCTE_Shafer_MEA_acute_spike_number: CCTE's Neural Acute Assay for Total Number of Spikes, Shafer Lab (AID 2284008);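 on AC50: curve fitted for decrease in spike count so AC50 reflects inhibitors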
In short: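 Rat cortical cultures, DIV 13/15, 37 C. 40 min baseline rec, cpd 0.03-40 uM, 40 min post-dose rec. Band-pass 300-5000 Hz, spike threshold 8x rms; % change in spike count per well, DMSO neg ctrl, loss-of-signal fit.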

[7] = CCTE_Shafer_MEA_acute_firing_rate_mean: CCTE's Neural Acute Assay for Mean Firing Rate, Shafer Lab (AID 2284009);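 further: analyzed for loss of signal so actives lower firing rate relative to DMSO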
In short: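 Rat primary cortical neurons on 48-well MEA plates, dosed at 0.03-40 uM on DIV 13 or 15; 40 min spontaneous activity recorded at 37 C before and after compound. Spike rate per electrode averaged per well, expressed as percent change from baseline.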

[8] = CCTE_Harrill_HTTr_Viability_MCF7: CCTE's 6-hour Cell Viability Assessment for the High-Throughput Transcriptomics (HTTr) Platform, in MCF-7 cells cultured in DMEM + 10% fetal bovine serum, Harrill Lab (AID 2284010)
In short: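 MCF-7 cells in DMEM + 10% FBS, 384-well, exposed 6 h to an eight-point dilution series. Membrane integrity scored by high-content imaging of propidium iodide exclusion; bidirectional fit versus DMSO.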

[9] = CCTE_Harrill_HTTr_Apoptosis_MCF7: CCTE's 6-hour Apoptosis Assessment for the High-Throughput Transcriptomics (HTTr) Platform, in MCF-7 cells cultured in DMEM + 10% fetal bovine serum, Harrill Lab (AID 2284011)
In short: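 Read-out: CellEvent Caspase 3/7 Green signal by high content imaging, gain-of-signal indicating apoptosis. MCF-7 cells, DMEM + 10% FBS, eight-point dilution series, 6 h exposure. Curves fitted bidirectionally relative to DMSO negative control.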

[10] = CCTE_Harrill_HTTr_CellCount_MCF7: CCTE's Cell Proliferation Assessment for the High-Throughput Transcriptomics (HTTr) Platform, Harrill Lab (AID 2284012; active means hit-call score of the fitted dose curve at least 0.9, where 1 is the maximum;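 further: cells exposed to compound for six hours; intended direction is loss of nuclei count meaning fewer cells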)
In short: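 MCF7 cells exposed 6 hours to an eight-point dilution series; Hoechst-stained nuclei counted by high-content imaging. Bidirectional curve fitting against DMSO baseline.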

[11] = CCTE_Shafer_MEA_acute_burst_number: CCTE's Neural Acute Assay for Single-Electrode Bursts, Shafer Lab (AID 2284013)
In short: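 Primary rat cortical neurons on 16-electrode MEA wells, treated on DIV 13 or 15 with compound at 0.03-40 uM. Single-electrode burst count from 40-min recordings at 37 C before and after exposure; percent change from baseline per well, DMSO negative control.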

[12] = CCTE_Shafer_MEA_acute_burst_duration_mean: CCTE's Neural Acute Assay for Mean Burst Duration, Shafer Lab (AID 2284014);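 further: hits are decreases in mean burst duration relative to DMSO controls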
In short: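 Rat primary cortical neurons on 48-well MEA, treated at DIV 13 or 15 with 0.03-40 uM in at least 3 wells. Value is percent change in mean burst duration, comparing 40 min recordings at 37 C before and during exposure.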

[13] = CCTE_Shafer_MEA_acute_per_burst_spike_number_mean: CCTE's Neural Acute Assay for Average Number of Spikes Per Burst, Shafer Lab (AID 2284015);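 further: hits are decreases in mean spikes per burst versus baseline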
In short: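 Percent change in mean spikes per single-electrode burst is compared between a 40 min baseline and a 40 min recording with compound (0.03-40 uM). Cultures were rat cortical neurons on MEA plates at DIV 13 or 15, recorded at 37 C, with DMSO as the negative control.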

[14] = CCTE_Shafer_MEA_acute_interburst_interval_mean: CCTE's Neural Acute Assay for Mean Interburst Interval, Shafer Lab (AID 2284016);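 further: percent change of mean interburst interval versus each well's own pre-dose baseline; curves fitted for decrease in interburst interval relative to DMSO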
In short: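 Percent change in mean single-electrode interburst interval was calculated per well from 40 min recordings before and after compound (0.03-40 uM). Recordings were made at 37 C on rat cortical cultures at DIV 13 or 15, with spikes detected at 8x rms threshold.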

[15] = CCTE_Shafer_MEA_acute_burst_percentage_mean: CCTE's Neural Acute Assay for Percentage of Spikes in a Burst, Shafer Lab (AID 2284017);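 on AC50: curve fitted for loss of signal so potency reflects decreased burst percentage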
In short: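 Well-level mean burst percentage from a 40-min recording after compound (0.03-40 uM) expressed as percent change from a 40-min baseline at 37C. Cultures: primary rat cortical neurons on MEA, dosed on DIV 13 or 15; fitted downward relative to DMSO.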

[16] = CCTE_Shafer_MEA_acute_burst_percentage_std: CCTE's Neural Acute Assay for Standard Deviation of Burst Percentage, Shafer Lab (AID 2284018);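 further: fitted in the negative direction so actives lower burst percentage SD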
In short: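 Rat primary cortical neurons on 48-well MEAs, DIV 13 or 15, 37 C. 40-min baseline then 40-min recording with compound (0.03-40 uM); well-level SD of per-electrode burst spike percentage, expressed as percent change from baseline.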

[17] = CCTE_Shafer_MEA_acute_per_network_burst_spike_number_mean: CCTE's Neural Acute Assay for Average Number of Spikes in a Network Burst, Shafer Lab (AID 2284019);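 on AC50: curve fitted for loss of signal so actives reduce spikes per network burst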
In short: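 Rat primary cortical neurons on 48-well MEA at DIV 13 or 15, 37 C; compounds 0.03-40 uM, at least three wells each. 40-min baseline then 40-min exposure recording; percent change in mean spikes per network burst.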

[18] = tested on: DIO1 (gene 1733); assay: CCTE_GLTED_hDIO1: CCTE's human Deiodinase 1 (DIO1) Inhibition Assay, Great Lakes Toxicology and Ecology Division (GLTED) Lab (AID 2283987; active means hit-call score of the fitted dose curve at least 0.9, where 1 is the maximum;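 further: isolated human DIO1 enzyme in a cell-free setup rather than cells; enzyme activity read as free iodide liberated from substrate via Sandell-Kolthoff colorimetry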)
In short: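 Steps: human DIO1 enzyme plus test chemical, 3 h incubation; free iodide then quantified in a second Sandell-Kolthoff step by absorbance. DMSO served as negative control and baseline.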

Sequence of Nucleoli Translocation, AR (gene 367) (P10275 whole entry, looked up): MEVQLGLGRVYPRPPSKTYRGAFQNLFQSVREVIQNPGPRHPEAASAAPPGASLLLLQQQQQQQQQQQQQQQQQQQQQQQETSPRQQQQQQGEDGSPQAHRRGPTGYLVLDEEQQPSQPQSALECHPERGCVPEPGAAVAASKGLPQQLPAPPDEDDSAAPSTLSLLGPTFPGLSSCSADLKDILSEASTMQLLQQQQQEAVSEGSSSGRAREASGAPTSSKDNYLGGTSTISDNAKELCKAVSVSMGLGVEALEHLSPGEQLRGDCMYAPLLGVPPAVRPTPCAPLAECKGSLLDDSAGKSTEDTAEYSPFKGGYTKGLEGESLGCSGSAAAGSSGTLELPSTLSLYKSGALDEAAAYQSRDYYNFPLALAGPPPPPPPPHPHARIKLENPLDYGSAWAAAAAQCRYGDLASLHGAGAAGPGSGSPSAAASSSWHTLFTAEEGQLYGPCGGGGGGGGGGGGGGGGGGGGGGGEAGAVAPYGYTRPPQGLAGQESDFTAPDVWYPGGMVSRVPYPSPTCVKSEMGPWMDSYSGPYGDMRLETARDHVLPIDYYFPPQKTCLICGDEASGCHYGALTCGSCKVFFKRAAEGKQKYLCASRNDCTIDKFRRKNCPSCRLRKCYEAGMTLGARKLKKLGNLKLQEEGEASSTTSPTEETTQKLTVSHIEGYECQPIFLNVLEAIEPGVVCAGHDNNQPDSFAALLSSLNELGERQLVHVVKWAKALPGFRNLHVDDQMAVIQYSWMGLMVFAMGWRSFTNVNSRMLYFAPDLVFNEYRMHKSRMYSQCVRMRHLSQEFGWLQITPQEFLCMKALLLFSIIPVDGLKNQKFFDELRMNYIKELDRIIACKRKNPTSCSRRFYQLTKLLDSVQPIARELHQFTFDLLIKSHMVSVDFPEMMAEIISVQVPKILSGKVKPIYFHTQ

Structure (SMILES): O=C1C2(Cl)C3(Cl)C4(Cl)C(Cl)(Cl)C5(Cl)C3(Cl)C1(Cl)C5(Cl)C24Cl (stereo not drawn)
- AC50 [1]: 13.3 µM (active)
- AC50 [2]: 12.7 µM (active)
- AC50 [3]: 54 µM (active)
- AC50 [4]: 35.8 µM (active)
- outcome [5]: inactive
- AC50 [6]: 1.84 µM (active)
- AC50 [7]: 1.84 µM (active)
- outcome [8]: inactive
- outcome [9]: inactive
- outcome [10]: inactive
- AC50 [11]: 3.27 µM (active)
- AC50 [12]: 9.11 µM (active)
- AC50 [13]: 9.36 µM (active)
- outcome [14]: inactive
- AC50 [15]: 9.9 µM (active)
- AC50 [16]: 32.5 µM (active)
- outcome [17]: inactive

Structure (SMILES): O=C1C(Cl)=C(Cl)C(=O)c2ccccc21
- AC50 [18]: 20 µM (active)

Structure (SMILES): CCC(C)(C)c1ccc(O)c(C(C)(C)CC)c1
- AC50 [18]: 46.1 µM (active)
- AC50 [3]: 38 µM (active)
- AC50 [4]: 78.2 µM (active)
- outcome [5]: inactive
- AC50 [6]: 4.73 µM (active)
- AC50 [7]: 4.69 µM (active)
- AC50 [8]: 42.1 µM (active)
- outcome [9]: inactive
- outcome [10]: inactive
- AC50 [11]: 5.29 µM (active)
- outcome [12]: inactive
- AC50 [13]: 20 µM (active)
- outcome [14]: inactive
- AC50 [15]: 7.93 µM (active)
- AC50 [16]: 32.6 µM (active)
- AC50 [17]: 8.12 µM (active)

Structure (SMILES): CC(C)c1cccc(C(C)C)c1O
- outcome [1]: inactive
- outcome [2]: inactive
- outcome [8]: inactive
- outcome [9]: inactive
- outcome [10]: inactive

Structure (SMILES): Cc1ccc2ccccc2c1C
- outcome [1]: inactive
- outcome [2]: inactive
- outcome [8]: inactive
- outcome [9]: inactive

Structure (SMILES): C[C@]12CCC(=O)C[C@@H]1CC[C@@H]1[C@@H]2CC[C@]2(C)[C@@H](O)CC[C@@H]12
- outcome [3]: inactive
- outcome [4]: inactive
- outcome [5]: inactive
- AC50 [6]: 20 µM (active)
- AC50 [7]: 20 µM (active)
- outcome [8]: inactive
- outcome [9]: inactive
- outcome [11]: inactive
- outcome [12]: inactive
- outcome [13]: inactive
- outcome [14]: inactive
- AC50 [15]: 30.5 µM (active)
- AC50 [16]: 31.1 µM (active)
- outcome [17]: inactive

Structure (SMILES): CC(C)(c1ccc(OCC2CO2)cc1)c1ccc(OCC2CO2)cc1 (stereo not drawn)
- AC50 [18]: 1.37 µM (active)
- AC50 [1]: 50 µM (active)
- outcome [2]: inactive
- outcome [8]: inactive
- outcome [9]: inactive

Structure (SMILES): COP(=S)(OC)Oc1cc(Cl)c(Cl)cc1Cl
- outcome [1]: inactive
- outcome [2]: inactive
- outcome [8]: inactive
- outcome [9]: inactive
- outcome [10]: inactive

Structure (SMILES): C[C@H]1CCCC(=O)CCC/C=C/c2cc(O)cc(O)c2C(=O)O1
- AC50 [1]: 6.39 µM (active)
- AC50 [2]: 80.6 µM (active)
- outcome [8]: inactive
- outcome [9]: inactive
- outcome [10]: inactive

Structure (SMILES): O=C(O)C(F)(F)C(F)(F)C(F)(F)C(F)(F)C(F)(F)C(F)(F)C(F)(F)C(F)(F)C(F)(F)C(F)(F)F
- AC50 [18]: 157 µM (active) and 18 µM (active)
- outcome [3]: inactive
- outcome [4]: inactive
- outcome [5]: inactive
- outcome [6]: inactive
- outcome [7]: inactive
- outcome [8]: inactive
- outcome [9]: inactive
- outcome [10]: inactive
- outcome [11]: inactive
- AC50 [12]: 20 µM (active)
- AC50 [13]: 5.97 µM (active)
- outcome [14]: inactive
- outcome [15]: inactive
- outcome [16]: inactive
- outcome [17]: inactive
